In test [1] the target is Rap guanine nucleotide exchange factor 3 (Homo sapiens) (UniProt O95398). The test can be described thus: Confirmatory qHTS for antagonist of cAMP-regulated guanine nucleotide exchange factor 3 (EPAC1) (AID 1645880).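 For activity, negative = inhibition: plate controls were DMSO only for no effect and full effect of the ATA control for full effect.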 Note: nearly all actives have a fitted effect of over 55% in size. Note: potency is the fitted concentration of half-maximal effect. The settings on record: EPAC1 Rap1B-BODIPY-GDP exchange, fluorescence; activity, negative = inhibition: at 115 µM (top of the series). Put shortly:
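Nucleotide exchange uses 100 nM EPAC1, 250 nM RAP1B-BODIPY-GDP and 50 uM GDP, with compounds in a concentration-titration series. After 5 min at room temperature, fluorescence (480 nm ex/540 nm em) is read every 5 min for 30 min. Data are normalized to control ATA and DMSO.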
In general terms: Quantitative high-throughput screening tests each substance at several concentrations.

For test [2] the target is unchanged. The test can be described thus: Confirmatory qHTS for agonist of cAMP-regulated guanine nucleotide exchange factor 3 (EPAC1) (AID 1645881).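 For activation: EPAC1 catalysed release of BODIPY-GDP from Rap1B seen as fluorescence loss; 100% = effect of cAMP agonist control.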 Note: nearly all actives have a fitted effect of over 75% in size. Note: potency is the fitted concentration of half-maximal effect.
For test [3], the target named is Rap guanine nucleotide exchange factor 4 (Homo sapiens) (UniProt Q8WZA2). Description: Confirmatory qHTS for agonist of cAMP-regulated guanine nucleotide exchange factor 4 (EPAC2) (AID 1645884). For activation: % is set by controls: 0 for no effect and ±100 for the full control effect.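 Note: nucleotide exchange releases bodipy-GDP from Rap1 and this lowers its fluorescence; nearly all actives have a fitted effect of over 65% in size.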 Note: potency is the fitted concentration of half-maximal effect.
For test [4], the target named is Rap guanine nucleotide exchange factor 3 (Homo sapiens) (UniProt O95398). Description: Counterscreen qHTS for antagonist of cAMP-regulated guanine nucleotide exchange factor 3 (EPAC1) (AID 1645888). Note: % of control where 0% means no effect. Put shortly: (§1)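 Measured: fluorescence of BODIPY-GDP bound to Rap1B, which falls as exchange proceeds. Conditions include 50 uM competing GDP, 5 and 30 min reads, and a later cAMP challenge for antagonist detection.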
A general note: A counterscreen serves to expose hits that act by an unwanted route or on another target.

The target is the same in test [5]. Description: Counterscreen qHTS for agonist of cAMP-regulated guanine nucleotide exchange factor 3 (EPAC1) (AID 1645889). For activation: % of control where 0% means no effect. Note: nearly all actives have a fitted effect of over 40% in size. Note: potency is the fitted concentration of half-maximal effect. Put shortly: as §1

Results filed as inconclusive are left out. Unmarked numbers belong to inactive results. Calls of active or inactive are those of the source. Calls come from the whole dose curve; as a rule, active = well fitted curve in the direction sought with a large enough effect; inconclusive = small, poorly fitted or top-dose-only effect, or another doubt; inactive = no such curve, though single readings can be large; an effect the other way counts as inactive or inconclusive.

Sequence of Rap guanine nucleotide exchange factor 3 (Homo sapiens) (O95398 whole entry, looked up): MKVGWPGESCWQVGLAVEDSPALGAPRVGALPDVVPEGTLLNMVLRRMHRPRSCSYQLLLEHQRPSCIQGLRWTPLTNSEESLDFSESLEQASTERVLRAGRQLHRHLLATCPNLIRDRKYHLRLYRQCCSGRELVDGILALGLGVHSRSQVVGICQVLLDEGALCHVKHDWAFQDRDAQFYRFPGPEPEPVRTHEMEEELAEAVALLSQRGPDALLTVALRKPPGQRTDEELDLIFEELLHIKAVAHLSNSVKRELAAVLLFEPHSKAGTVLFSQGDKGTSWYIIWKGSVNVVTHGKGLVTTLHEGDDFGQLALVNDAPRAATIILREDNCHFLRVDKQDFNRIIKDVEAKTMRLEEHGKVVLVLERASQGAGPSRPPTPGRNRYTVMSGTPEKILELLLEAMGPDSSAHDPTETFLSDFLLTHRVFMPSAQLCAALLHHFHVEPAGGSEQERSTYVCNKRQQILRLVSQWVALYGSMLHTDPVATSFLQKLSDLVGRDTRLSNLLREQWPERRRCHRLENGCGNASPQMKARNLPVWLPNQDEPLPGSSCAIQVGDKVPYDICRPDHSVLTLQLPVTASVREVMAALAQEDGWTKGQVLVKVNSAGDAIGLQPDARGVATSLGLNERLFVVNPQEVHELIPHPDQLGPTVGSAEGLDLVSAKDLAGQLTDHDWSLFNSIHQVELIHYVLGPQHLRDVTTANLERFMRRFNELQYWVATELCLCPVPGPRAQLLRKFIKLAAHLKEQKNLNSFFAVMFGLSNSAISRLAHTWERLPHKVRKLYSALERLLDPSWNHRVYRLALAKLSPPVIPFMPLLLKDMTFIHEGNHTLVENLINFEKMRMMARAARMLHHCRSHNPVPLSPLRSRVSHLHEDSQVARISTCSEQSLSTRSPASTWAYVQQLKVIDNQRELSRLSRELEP
Sequence of Rap guanine nucleotide exchange factor 4 (Homo sapiens) (Q8WZA2 whole entry, looked up): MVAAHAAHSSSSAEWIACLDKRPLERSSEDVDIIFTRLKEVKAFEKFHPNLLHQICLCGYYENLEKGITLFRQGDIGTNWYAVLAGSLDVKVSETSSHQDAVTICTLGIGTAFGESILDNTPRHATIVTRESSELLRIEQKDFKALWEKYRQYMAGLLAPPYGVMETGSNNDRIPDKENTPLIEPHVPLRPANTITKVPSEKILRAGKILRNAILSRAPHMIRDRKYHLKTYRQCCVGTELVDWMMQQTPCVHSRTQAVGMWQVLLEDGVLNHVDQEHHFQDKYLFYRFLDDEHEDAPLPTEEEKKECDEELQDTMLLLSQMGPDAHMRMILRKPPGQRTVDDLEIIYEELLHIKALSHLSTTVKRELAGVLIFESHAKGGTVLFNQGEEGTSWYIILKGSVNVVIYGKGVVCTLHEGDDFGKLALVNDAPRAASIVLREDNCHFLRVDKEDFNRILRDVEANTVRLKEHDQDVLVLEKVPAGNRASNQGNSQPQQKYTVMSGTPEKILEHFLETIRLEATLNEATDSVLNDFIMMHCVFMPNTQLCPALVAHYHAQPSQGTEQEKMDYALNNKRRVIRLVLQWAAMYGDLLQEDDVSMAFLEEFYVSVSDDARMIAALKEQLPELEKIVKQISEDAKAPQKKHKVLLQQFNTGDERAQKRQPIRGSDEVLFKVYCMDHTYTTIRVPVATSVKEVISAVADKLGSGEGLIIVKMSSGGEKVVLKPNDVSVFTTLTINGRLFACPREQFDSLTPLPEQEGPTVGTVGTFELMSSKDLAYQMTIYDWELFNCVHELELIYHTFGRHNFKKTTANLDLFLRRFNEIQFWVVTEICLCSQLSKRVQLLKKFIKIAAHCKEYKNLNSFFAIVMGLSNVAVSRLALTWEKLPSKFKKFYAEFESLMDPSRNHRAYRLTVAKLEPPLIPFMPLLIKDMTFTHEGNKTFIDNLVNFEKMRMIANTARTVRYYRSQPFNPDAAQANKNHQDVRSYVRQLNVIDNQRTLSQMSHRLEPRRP

With `COc1ccc(/C=C2\SC(=S)NC2=O)cc1OS(=O)(=O)c1ccc(NC(C)=O)cc1`, the Potency in test [1] was 37.9 µM (active). Further, the Potency result in test [2], in test [3], in test [4] and in test [5] was “inactive” in each case.
`CCCCN(CCCC)Cc1cc(=O)oc2cc(C)c(Cl)cc12`: the Potency result in test [1], in test [2], in test [3], in test [4] and in test [5] was “inactive” each time.
For the compound `Cc1ccc(-c2noc(CSc3nnnn3C3CCCCC3)n2)cc1`, the Potency entry in test [1], in test [2], in test [3], in test [4] and in test [5] was “inactive” throughout.
In the case of `COc1cccc(-c2nc(CS(=O)(=O)CC(=O)N3CCN(C)CC3)c(C)o2)c1`, the Potency entry in test [1], in test [2], in test [3], in test [4] and in test [5] was “inactive” in each case.
On to `Cc1ccc(/C=C2\S/C(=N/S(=O)(=O)c3cccs3)NC2=O)cc1`, for which, in test [1], the Potency was 67.5 µM (active). The Potency result in test [2], in test [3], in test [4] and in test [5] was “inactive” throughout.
With `C=CCn1c(SC(F)F)nc2scc(-c3ccco3)c2c1=O`, the Potency result in test [1], in test [2], in test [3], in test [4] and in test [5] was “inactive” in each case.
Take `CCC(=O)N1N=C(c2ccc(Cl)cc2)CC1c1ccco1` (stereo not given): the Potency entry in test [1], in test [2], in test [3], in test [4] and in test [5] was “inactive” throughout.
Turning to `O=S1(=O)[C@H]2CC3O[C@]2(C[C@@H]3c2ccc(F)cc2)CN1Cc1ccc(Cl)cc1`, the Potency result in test [1], in test [2], in test [3], in test [4] and in test [5] was “inactive” in each case.
Take `O=C(NN1C(=O)/C(=C/c2ccc(O)c([N+](=O)[O-])c2)SC1=S)c1ccccc1Cl`: the Potency in test [1] is 84.9 µM (active). Besides, the Potency result in test [2], in test [3], in test [4] and in test [5] was “inactive” each time.
In the case of `Cc1ccc(S(=O)(=O)N2[C@@H](c3cccc(Cl)c3)C(C(=O)O)=CC[C@H]2c2ccc(Cl)c(Cl)c2)cc1`, the Potency in test [1] is 67.5 µM (active). The Potency entry in test [2], in test [3], in test [4] and in test [5] was “inactive” throughout.
As to `Cc1onc(-c2ccccc2)c1C(=O)N1CCc2ccccc21`, the Potency entry in test [1] and in test [2] was “inactive” in each case. For the same compound, the activation in test [3] was 1.91% [at 17.1 µM, percent relative to cAMP agonist control]; in test [5] it was 18.4% [at 30.8 µM]. Further, the activity change, negative = inhibition in test [4] is -17.7% [at 30.8 µM].
Regarding `CC(=NNC(=O)c1ccncc1)c1ccc2ccccc2c1O`, the Potency entry in test [1] and in test [4] was “inactive” each time. For the same compound, the Potency is 100 µM (active) in test [2], 112 µM (active) in test [3] and 39.8 µM (active) in test [5].
As for `Cc1c(Cl)cccc1NC(=O)Nc1cccnc1`, the Potency result in test [1], in test [2], in test [3], in test [4] and in test [5] was “inactive” each time.
Regarding `CNC(=O)c1ccc2snnc2c1`, the Potency entry in test [1], in test [2], in test [3], in test [4] and in test [5] was “inactive” throughout.
As for `Cc1cc(C)c(S(=O)(=O)N2CCCC2)c(C)c1`, the Potency entry in test [1], in test [2], in test [3], in test [4] and in test [5] was “inactive” each time.
Turning to `O=S(=O)(c1ccc(Cl)cc1Br)N1CCCCC1`, the Potency result in test [1] and in test [2] was “inactive” throughout. In addition, the activation in test [3] was 12.1% [at 17.1 µM, percent relative to cAMP agonist control]; in test [5] it was 10.6% [at 30.8 µM]. Further, the activity change, negative = inhibition in test [4] is -6.37% [at 30.8 µM].
Regarding `CC(C)(C(=O)N1CCC1(C)C(=O)NS(=O)(=O)c1cccc(Cl)c1)c1ccccc1` (stereo not given), in test [1], the Potency was 75.7 µM (active). The Potency entry in test [2], in test [3], in test [4] and in test [5] was “inactive” throughout.
Turning to `COc1ccc(OC)c(NC2c3ccccc3C(=O)N2c2cccnc2)c1` (stereo not given), the Potency result in test [1], in test [2], in test [3], in test [4] and in test [5] was “inactive” in each case.
As to `CCOC(=O)C1CCCN(C(=O)c2cc(-c3ccco3)nc3ccccc23)C1` (stereo not given), the Potency in test [1] is 15.1 µM (active). Moreover, the Potency entry in test [2], in test [3], in test [4] and in test [5] was “inactive” throughout.
As to `Brc1ccc(C2Nc3cccc4cccc(c34)N2)cc1`, the Potency result in test [1], in test [2], in test [3], in test [4] and in test [5] was “inactive” throughout.
In the case of `CC(=O)Nc1scc(-c2ccccc2)[n+]1-c1ccc(C)cc1`, the Potency entry in test [1] and in test [2] was “inactive” throughout. The activation in test [3] was 11.2% [at 17.1 µM, percent relative to cAMP agonist control]; in test [5], 4.92% [at 30.8 µM]. The activity change, negative = inhibition in test [4] was -4.14% [at 30.8 µM].
For `COc1ccc(C(=O)c2ccc(Cl)cc2)c(OC)c1OC`, the Potency result in test [1] and in test [2] was “inactive” in each case. Moreover, the activation in test [3] is 6.47% [at 17.1 µM, percent relative to cAMP agonist control]; in test [5] it was 6.99% [at 30.8 µM]. Also, the activity change, negative = inhibition in test [4] is -1.07% [at 30.8 µM].
Take `O=C(O)CN1C(=O)/C(=C\c2cc(Br)ccc2OCc2ccccc2Cl)SC1=S`: in test [1], the Potency was 33.8 µM (active). In addition, the Potency result in test [2], in test [3], in test [4] and in test [5] was “inactive” each time.
As to `Clc1cccc(-c2ccc3nccn3c2)c1Cl`, the Potency entry in test [1], in test [2], in test [3], in test [4] and in test [5] was “inactive” in each case.
As to `COc1cc(/C=C2\SC(=S)N(NC(=O)c3ccc(O)cc3)C2=O)ccc1O`, the Potency in test [1] was 75.7 µM (active). For the same compound, the Potency result in test [2], in test [3], in test [4] and in test [5] was “inactive” in each case.

The values above are taken from PubChem BioAssay (NCATS).
